Tgondii IFNg = blocks Toxoplasma gondii growth in the presence of IFN-gamma; activity change, negative = inhibition, % (test concentration not listed); 69,000 compounds, 3.8% hits; Toxoplasma gondii growth in IFN-gamma-treated host cells; hits give low values; in the data active = activity change below about -70%, passing the limit was not always enough;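 note: host cells are HeLa cells infected with Toxoplasma gondii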
Each line names hits and unclear results; the compound was inactive in the other large screens; ! = repeats disagree. The sample as a whole holds a higher share of hits than the screen did.

CCN1C(=O)CCc2cc(NC(=O)CC(C)C)ccc21	none
Cc1sc(-c2nc(C(C)C)cs2)cc1S(=O)(=O)N1CCC(C)CC1	Tgondii IFNg -89
O=C(c1ccc(F)cc1)N1CCc2c([nH]c3ccccc23)C1c1cccnc1 (stereo not drawn)	none
O=C(C[C@H]1C=C[C@@H](NC(=O)Cc2ccccn2)[C@@H](CO)O1)NCCc1ccncc1	none
COc1cccc(NC(=O)Nc2ccc3c(c2)C(=O)N(C)C[C@H](OC)[C@H](C)CN(CC2CC2)[C@@H](C)CO3)c1	none
CN1C[C@@H]2C3(CCN(S(=O)(=O)C4CC4)CC3)CC[C@@]2(C(=O)N2CCCC2)C1	none
COc1ccc2c3c(n(C)c2c1)[C@@H](CO)N(C(=O)Nc1ccc(F)cc1)CC31CCN(C(=O)Nc2ccc(F)cc2F)CC1	none
C[C@@H]1CN([C@@H](C)CO)C(=O)Cc2cc(NS(=O)(=O)c3cccs3)ccc2O[C@H]1CN(C)CC1CCCCC1	none
CN(C)S(=O)(=O)N1CC[C@@H]2C(=O)N(c3ccccc3)CCO[C@@H]2C1	none
O=C(Nc1cccc(-c2nc3ccccc3o2)c1)c1ccccc1	none
CCn1ncc(C(=O)N(C)Cc2cc(-c3ccncc3)no2)c1C	none
CCCCOc1ccc(C(=O)CCN(CC)CC)cc1	none
Cc1cc2nc(C3CCCN3C(=O)c3cccc(-n4cnnn4)c3)[nH]c2cc1C (stereo not drawn)	none
N[C@@H]1c2ccccc2C2(CCN(C(=O)CCc3ccccc3F)CC2)[C@H]1O	none
C[C@@H]1CN([C@H](C)CO)C(=O)Cc2cc(NC(=O)C3CCCCC3)ccc2O[C@H]1CN(C)Cc1ccc(Cl)c(Cl)c1	Tgondii IFNg -72
CCC(=O)Nc1ccc(NC(=O)CC2CN(C(C)C)CCO2)cc1Cl (stereo not drawn)	none
Cc1ccccc1Cn1c(CN2CCC(C(=O)N3CCCC3)CC2)cc2ccccc21	none
O=C(Cc1ccccn1)N1CC(=O)N2[C@@H](CO)[C@@H](c3ccc(C#CCC4CCCC4)cc3)[C@@H]2C1	none
CCN1c2cc(C)ccc2-n2cccc2C12CCN(C(=O)Nc1ccc(Cl)cc1)CC2	none
O=C(CCc1nc2ccccc2[nH]1)NCCc1ccc(C(F)(F)F)cc1	none
CC(C)c1ccc2c(c1)CCC1C(C)(CNC(=O)NC(C)(C)C)CCCC21C (stereo not drawn)	Tgondii IFNg -104.2
CC(C)=CCCC1=CCC2C(=O)NNC(=O)C2C1 (stereo not drawn)	none
Cc1ccc(S(=O)(=O)Nc2ccc3c(c2)CC(=O)N([C@H](C)CO)C[C@H](C)[C@H](CN(C)S(=O)(=O)c2ccccc2)O3)cc1	none
Cc1cc2c(cc1-c1nccn1-c1ccc3cn[nH]c3c1)OCO2	Tgondii IFNg -81.1
CC(=O)O[C@]1(C(C)=O)CCC2C3C=C(C)C4=CC(=O)CCC4(C)C3CCC21C (stereo partly drawn)	none
O=C(Nc1ccncc1)c1cc([N+](=O)[O-])ccc1Cl	Tgondii IFNg -82
O=C1NC(=O)C(Cc2ccccc2F)(C2CCNCC2)N1 (stereo not drawn)	none
CCOC(=O)c1nc(N(CC)c2cccc(C)c2)c2ccccc2n1	none
Cc1oc(-c2ccc(C(=O)N3CCC(C)CC3)cc2)nc1CN1CCc2ccccc21	none
C=C(C)[C@@H]1CC[C@]2(C(=O)O)CC[C@]3(C)[C@H](CC[C@@H]4[C@@]5(C)CC[C@H](OC(=O)CC(C)(C)C(=O)O)C(C)(C)[C@@H]5CC[C@]43C)[C@@H]12	Tgondii IFNg -73
CN(Cc1cc2n(n1)CCNC2)Cc1nc2ccccc2c(=O)[nH]1	none
O=C1CSC(=O)N1C/C=C/CN1C(=O)CSC1=O	none
CC(C)(C#N)c1ccc(N2C(=O)OCc3cnc4ccc(-c5cnc6ccccc6c5)cc4c32)cc1	Tgondii IFNg -85
COc1ccc(C#Cc2cccc(-c3nc(C(=O)NCCCN4CCOCC4)cc4c3[C@@H](CCO)N(S(=O)C(C)(C)C)C4)c2)cc1OC (stereo partly drawn)	none
CC(C)Oc1ccc(C(=O)N[C@H](CNC(=O)CN(C)C)Cc2ccc(-c3cn4cccc([C@H](C)O)c4n3)cc2)cc1Cl	Tgondii IFNg -80
CC(C)c1ccc(NC(=O)Cn2c(=O)cc(C(=O)N3CCCCC3)c3ccccc32)cc1	none
COC(=O)C1=C(C)NC(C)=C(C(=O)OCC(C)C)C1c1ccccc1[N+](=O)[O-] (stereo not drawn)	none
CCc1cc(C(=O)N2CCN(C3CCN(C)CC3)CC2)nc2cc(-c3ccccn3)nn12	none
N#C[C@H]1[C@@H](c2ccccc2)[C@@H](CO)N1C(=O)Nc1cccc(F)c1	none
Cc1nnc(-c2ccccc2-c2ccc(-c3ccn[nH]3)cc2)o1	none
O=C(O)[C@H]1C[C@H](C(=O)NCc2ccccn2)CN(C/C=C/c2ccccc2)C1	none
CO[C@H]1CN(C)C(=O)c2cc(NC(=O)c3cnccn3)ccc2OC[C@@H](C)NC[C@@H]1C	none
O=C(N[C@@H]1C[C@H](Cc2ccccc2)O[C@H](c2cccnc2)C1)c1ccccc1	none
COC(=O)C1=C(C)NC(C)=C(C(=O)OC/C=C/c2ccccc2)C1c1cccc([N+](=O)[O-])c1 (stereo not drawn)	none
COc1ccccc1Nc1nc(-c2nnc(-c3cccc(C)c3)o2)nc2ccccc12	Tgondii IFNg -86
Cc1ccc(CN(Cc2ccc3c(c2)OCO3)Cc2cnc(C)[nH]2)cc1	none
CC(C)(C)c1ccc(-c2nc3ccccc3[nH]2)cc1	Tgondii IFNg -87
O=C(CSc1nc(-c2cccs2)cc(C(F)(F)F)n1)N1CCCc2ccccc21	none
CC(=O)c1ccc2c(c1)N(CCCN1CCN(CCO)CC1)c1ccccc1S2	none
COCC(=O)N(C[C@H]1[C@H](c2ccccc2)[C@@H](CO)N1C(=O)NC(C)C)C(C)C	none
COc1ccc(-c2nc3c(s2)CN(S(=O)(=O)c2ccc(F)cc2F)CC3)cc1	Tgondii IFNg -95
Cc1cc(N2CCNC(C(=O)O)C2)nc(-c2ccccc2)n1 (stereo not drawn)	none
CN1CC2(CCN(S(=O)(=O)C3CC3)CC2)COc2ccccc2S1(=O)=O	none
C#Cc1cccc(Nc2ncnc3cc(OC)c(OCCCCCCC(=O)NO)cc23)c1	Tgondii IFNg -80
Cc1noc(C)c1C(=O)N1CC[C@@H]2C[C@H](c3nccs3)O[C@H]2C1	none
COc1ccc(-c2nc(C)c(CCNC(=O)c3c(F)cccc3F)s2)cc1	none
CSCc1ccc(C(=O)N(C)C(C)Cc2cc(C)ccn2)o1 (stereo not drawn)	none
COc1ccc2c(c1)N(C[C@H](C)CN(C)C)c1ccccc1S2	none
Cc1cc(-c2cnc(N3CCCC3)nc2C2CCN(C(=O)c3n[nH]c4c3CCC4)CC2)on1	Tgondii IFNg -82
C[C@@H]1CCCCO[C@@H](CN(C)Cc2ccncc2)[C@H](C)CN([C@H](C)CO)C(=O)c2cc(NS(=O)(=O)c3ccc(Cl)cc3)ccc2O1	Tgondii IFNg -105
O=C(O)C1CC2(CCNCC2)CN1Cc1cc(F)ccc1F (stereo not drawn)	none
CCOC(=O)N1CCN(C(=S)NC(=O)c2nn(C)cc2Br)CC1	none
O=C(NCc1cccs1)C1CN(C(=O)c2cccc(Cl)c2)CC12CCOCC2 (stereo not drawn)	none
CC(C)(C)c1ccc(C(=O)N2CCN(C(=O)c3ccc(C(C)(C)C)cc3)CC2)cc1	none
CCOC(=O)COc1ccc(Cl)cc1C(=O)OC	none
CO[C@H](C(=O)N(C)C[C@H]1OCc2ccccc2-c2ccccc2C(=O)N([C@H](C)CO)C[C@@H]1C)c1ccccc1	none
CC(NC(=O)CCn1ccnc1-c1ccccc1)c1nc2ccccc2s1 (stereo not drawn)	none
COc1ccccc1N1CCN(C(=O)c2cccs2)CC1	none
Cc1nn(Cc2nc(-c3ccc(NC(=O)c4cc(F)cc(F)c4)cc3)oc2C)c(C)c1C	none
O=C(c1ccc2c(c1)OCO2)N1Cc2cnn(CCO)c2C1	none
CN1C/C=C/CCOc2cccc(c2)-c2ccnc(n2)Nc2cccc(c2)C1	Tgondii IFNg -84
CN(Cc1nccn1C)c1ccc(-c2nccn2C)nn1	none
CCC(C)c1ccccc1OCC(=O)N1CCC(N2CCCC2)CC1 (stereo not drawn)	none
S=C(Nc1ccc(Cl)cc1Cl)NC(Cn1ccnc1)c1ccccc1 (stereo not drawn)	none
COc1ccc(C[C@@H]2CN(C)CC[C@@H]2OCc2csc(C)n2)cc1	none
COCCCNC(=O)c1ccc(-c2nc(CN3CCc4ccccc43)c(C)o2)cc1	none

High-throughput results as filed in PubChem BioAssay.
